Screens deposited in PubChem BioAssay by National Center for Advancing Translational Sciences (NCATS).
The list is not random: actives were taken first. Their share in the collection is about 19%.
HT1080NT lethal = kills 2HG-producing HT-1080-NT fibrosarcoma cells; HT-1080-NT fibrosarcoma viability, CellTiter-Glo ATP luminescence, 48 h; Potency, µM (doses to about 46.1 µM), usual class: cytotoxic; 1.6% of 360,000 active; AID 686970;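 further: NT is the 2HG producing partner of a matched IDH1 knockdown line; nearly all actives have a fitted effect of over 55% in size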
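Compounds were tested in concentration-response format on HT-1080-NT cells for 48 hours at 37 degrees C. Cell viability came from CellTiter-Glo luminescence; curves were classified by r2, response magnitude and activity.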
DT40 TDP1 CPT = growth inhibition of DT40 Tdp1-/-;hTDP1 cells with camptothecin (screen for TDP1 inhibitors) | chicken DT40 Tdp1-/-;hTDP1 cells + 20 nM CPT, ATP luminescence, 48 h | Potency, µM (doses to about 46.2 µM), hits mostly inhibitors | 12% of 420,000 active; further: nearly all actives have a fitted effect of over 55% in size
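Cell growth measured by CellTiter-Glo luminescence after a minimum 48 h, 37 C compound exposure with 20 nM CPT in Tdp1-knockout DT40 cells stably expressing hTDP1, seeded 400/well; qHTS titration format.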
HT1080 IDH1KD tx = kills HT-1080 cells with IDH1 knockdown | Potency, µM (titrated, usually from 46.1 µM), actives largely listed as cytotoxic | 2% of 360,000 active | HT-1080 IDH1 knockdown viability, ATP luminescence, 48 h | AID 686971
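HT-1080-IDH1KD cells (IDH1 knocked down), 750/well in RPMI with 5% FBS, treated with compound 48 h at 37 degrees C. Viability by CellTiter-Glo luminescence, normalised to DMSO and no-cell wells; concentration-response curves classed.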
uPA surface inh = blocks generation of uPA at the cell surface | cell surface uPA generation assay, qHTS | Potency, µM (top dose mostly 38.3 µM), hits mostly inhibitors | 0.31% of 330,000 active | AID 540303; active means well fitted inhibition curve with a large enough effect; inconclusive means small, poorly fitted or top-dose-only effect; inactive means no such curve, though single readings can be large or run the other way; tested in mouse RAW 264.7 cells; further: nearly all actives have a fitted effect of over 55% in size
DT40 TDP1 no CPT = qHTS for Inhibitors of human tyrosyl-DNA phosphodiesterase 1 (TDP1): qHTS in cells in absence of CPT. DT40 Tdp1-/- hTDP1 cells, no CPT, ATP luminescence, 48 h. Potency, µM (doses to about 46.2 µM), most hits filed as inhibitors. 15% of 420,000 active. AID 686978, 2013; further: nearly all actives have a fitted effect of over 55% in size
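A cellular qHTS used chicken DT40 cells lacking endogenous Tdp1 but carrying stably transfected human TDP1. Compounds were applied without camptothecin, and cell growth kinetics were judged by ATP-dependent luminescence after ≥48 hr.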
IL1B secr inh = inflammasome signaling inhibition, IL-1 beta readout | THP-1 LPS/ATP IL-1B secretion, AlphaLISA, 16 h; active compounds read low | AID 743279 | 4.7% of 360,000 active | activity change, % at 57.5 µM; in the data active means activity change below about -50%; inconclusive means mostly about -30% to -49%
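Secreted IL-1B measured by AlphaLISA bead assay after 16 h compound exposure of THP-1 cells; compounds (final up to 57.5 uM) added 1 h before LPS (250 ng/mL) and ATP (1.25 mM) stimulation; lower signal means less secretion.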
Large screens that a line does not name were inactive; ! = not active in a repeat. Unless noted, the call rests on the fitted dose curve; in most records, active means well fitted curve in the direction sought with a large enough effect; inconclusive means small, poorly fitted or top-dose-only effect, or another doubt; inactive means no such curve, though single readings can be large; an effect the other way counts as inactive or inconclusive.

COc1ccc(C(c2c(O)cc(C)n(Cc3ccco3)c2=O)N2CCN(c3ccccc3)CC2)cc1 (centres undefined)	none (no result: HT1080NT lethal, HT1080 IDH1KD tx, uPA surface inh, IL1B secr inh)
CCNc1ncc2nc(CCc3ccccc3)c(=O)n(C[C@H]3CCCO3)c2n1	none (no result: HT1080NT lethal, HT1080 IDH1KD tx, uPA surface inh, IL1B secr inh)
Cc1ccc(N2C(N)=C(C#N)C3(C(=O)N(C)c4ccccc43)C3=C2CC(C)(C)CC3=O)cc1Cl (centres undefined)	DT40 TDP1 CPT inconclusive, DT40 TDP1 no CPT 16µM
COc1ccc(C(=O)NC(=S)Nc2ccc(CN3CCOCC3)cc2)cc1OC	DT40 TDP1 CPT inconclusive, DT40 TDP1 no CPT 21µM, IL1B secr inh inconclusive
CCCCn1c(-c2ccc(F)c(F)c2)nc2cc3[nH]c(=O)c(C(C)C)nc3cc21	HT1080NT lethal inconclusive, DT40 TDP1 CPT 21µM, DT40 TDP1 no CPT 21µM
O=C(/C=C/c1ccc(Cl)cc1)NC(=S)Nc1ccc(CN2CCOCC2)cc1	DT40 TDP1 CPT inconclusive, DT40 TDP1 no CPT 23µM
Cc1ccc(NC(=O)C2CCCN(C(=O)c3ccc(Cl)cc3)C2)cc1C (centres undefined)	DT40 TDP1 CPT 4.11µM, HT1080 IDH1KD tx inconclusive, DT40 TDP1 no CPT 2.91µM, IL1B secr inh -71.3
C(=N\N=C\c1ccccn1)/c1ccccn1	none
Cc1ccc(N(Cc2ccccc2)C(=O)c2cc(S(=O)(=O)N3CCOCC3)ccc2F)cc1	DT40 TDP1 CPT 18µM, DT40 TDP1 no CPT 7.3µM
COc1cccc(Nc2cc(N3CCOCC3)c3nonc3c2[N+](=O)[O-])c1	DT40 TDP1 CPT 21µM, DT40 TDP1 no CPT 18µM
COc1ccc(-n2c(-c3ccc(F)cc3)cn3c4c(=O)n(C)c(=O)n(C)c4nc23)cc1	none (no result: HT1080NT lethal, HT1080 IDH1KD tx, uPA surface inh, IL1B secr inh)
Cc1cc(Oc2cc(NN3CCCCC3)c([N+](=O)[O-])cc2[N+](=O)[O-])c(C(=O)c2ccccc2)cc1Cl	DT40 TDP1 CPT 21µM, DT40 TDP1 no CPT inconclusive
Cc1c(N=C2SCC(=O)N2/N=C/c2ccccc2)c(=O)n(-c2ccccc2)n1C	none
COc1ccc(CCNC(=O)Cc2c(C)c3cc4c(C)coc4cc3oc2=O)cc1OC	none (no result: HT1080NT lethal, HT1080 IDH1KD tx, uPA surface inh, IL1B secr inh)
CCCS(=O)(=O)NC(=O)C1(C)CCCN(C(=O)c2ccc(C#N)cc2)C1 (centres undefined)	HT1080NT lethal inconclusive, HT1080 IDH1KD tx inconclusive (no result: uPA surface inh)
c1ccc(Nc2ncnc3c2oc2ccccc23)cc1	DT40 TDP1 CPT 10µM, DT40 TDP1 no CPT inconclusive
CC(=O)c1cccc(NC(=O)c2nc(-c3ccccc3)n(-c3ccccc3C)n2)c1	DT40 TDP1 CPT 26µM, DT40 TDP1 no CPT 21µM (no result: HT1080NT lethal, HT1080 IDH1KD tx, uPA surface inh, IL1B secr inh)
Cc1c(CCC(=O)NCCCn2ccnc2)c(=O)oc2c(C)c3occ(C(C)(C)C)c3cc12	HT1080NT lethal inconclusive, DT40 TDP1 CPT inconclusive, HT1080 IDH1KD tx 18µM, DT40 TDP1 no CPT 21µM, IL1B secr inh -97
O=C(NCCc1ccc(Cl)cc1)c1cc(-c2ccccn2)nc2ccccc12	DT40 TDP1 CPT inconclusive, DT40 TDP1 no CPT inconclusive
Cc1ccc(-n2c(COCC(=O)O)nc3cccnc32)cc1	none (no result: HT1080NT lethal, HT1080 IDH1KD tx, uPA surface inh, IL1B secr inh)
COCCOC(=O)c1c(NC(=O)CN2CCc3ccccc32)sc(C(N)=O)c1C	DT40 TDP1 CPT inconclusive
Cc1sc2nc(-c3ccccn3)[nH]c(=O)c2c1-c1ccccc1	HT1080NT lethal inconclusive, DT40 TDP1 CPT 9.2µM, HT1080 IDH1KD tx inconclusive, DT40 TDP1 no CPT 10µM
CN(Cc1ccccc1)Cc1nc2c(c(=O)n(C)c(=O)n2C)n1Cc1ccc(F)cc1	DT40 TDP1 CPT inconclusive, DT40 TDP1 no CPT inconclusive
CC(C)(CO)NC(=O)c1ccc2c(c1)C(=O)c1ccccc1-2	DT40 TDP1 no CPT 18µM
CC(=O)c1ccc(NC(=O)c2ccc(CSc3ccccc3)o2)cc1	DT40 TDP1 CPT 16µM, DT40 TDP1 no CPT inconclusive, IL1B secr inh inconclusive
COc1ccc(/C=C/C(O)=C2/C(=O)N(C)C3(C)CC2c2ccccc2O3)cc1 (centres undefined)	HT1080NT lethal inconclusive, DT40 TDP1 CPT 23µM, HT1080 IDH1KD tx inconclusive, DT40 TDP1 no CPT 21µM, IL1B secr inh -91
OC1Cc2ccccc2C1Nc1cccc(C(F)(F)F)c1 (centres undefined)	DT40 TDP1 no CPT inconclusive, IL1B secr inh -66
O=C(c1cc(S(=O)(=O)N2CCOCC2)ccc1F)N(Cc1nnc(-c2ccccc2Cl)o1)C1CC1	DT40 TDP1 CPT inconclusive, DT40 TDP1 no CPT inconclusive
O=C(Nc1cccc(Cl)c1)Nc1nc(-c2ccccc2)cs1	DT40 TDP1 CPT inconclusive, DT40 TDP1 no CPT inconclusive
O=C(Cc1ccc(NC(=O)C2CCN(C(=O)CCc3ccccc3)CC2)cc1)Nc1ccc(C(=O)N2CCOCC2)cc1	DT40 TDP1 CPT inconclusive, DT40 TDP1 no CPT 16.4µM
COCCCNC(=O)CCCn1c(=O)c2cccn2c2cccnc21	none (no result: HT1080NT lethal, HT1080 IDH1KD tx, uPA surface inh, IL1B secr inh)
CCOC(=O)c1nn(-c2ccccc2)c(-c2ccccc2)c1C(=O)c1ccccc1	DT40 TDP1 CPT inconclusive, DT40 TDP1 no CPT inconclusive
Oc1ccc(/C=N/NC(=S)Nc2cccnc2)cc1O	none
COc1ccc([C@H]2CC(=O)C=C(c3cc(Cl)ccc3OC)C2)cc1	HT1080NT lethal inconclusive, DT40 TDP1 CPT 13µM, HT1080 IDH1KD tx inconclusive, uPA surface inh inconclusive, DT40 TDP1 no CPT inconclusive
O=C(NCc1ccccc1Cl)c1ccc2c(c1)N(Cc1ccccc1)C(=O)CS2	DT40 TDP1 CPT 23.1µM, DT40 TDP1 no CPT inconclusive (no result: HT1080NT lethal, HT1080 IDH1KD tx, uPA surface inh, IL1B secr inh)
CC1=C(C(=O)OC2CCCC2)C(c2coc3ccccc3c2=O)C2=C(CCCC2=O)N1 (centres undefined)	DT40 TDP1 no CPT 0.41µM
CC(C)(CNC(=O)CCNC(=O)c1ccc(Br)cc1)N1CCOCC1	none
C[C@@]12C(=O)OC(=O)[C@]1(C)C1CCC2O1	HT1080NT lethal 1.46µM, HT1080 IDH1KD tx 1.46µM
CCOC(=O)C1=C(C)Nc2ncnn2C1c1cccnc1 (centres undefined)	none
C/C(=N\NC(=O)C(C)n1nc(C)c([N+](=O)[O-])c1C)c1ccccc1O (centres undefined)	HT1080NT lethal inconclusive, DT40 TDP1 CPT 4.1µM, HT1080 IDH1KD tx 9.2µM, uPA surface inh inconclusive, DT40 TDP1 no CPT 1.8µM
CCOc1ccc(NC(=O)CN(C)C(=O)C2CCN(C(=O)Nc3ccccc3)CC2)cc1OCC	none
Cc1nc2cc(NC(=O)c3ccc(S(=O)(=O)N(C)c4ccccc4)cc3)ccc2o1	HT1080NT lethal inconclusive, DT40 TDP1 CPT inconclusive, HT1080 IDH1KD tx inconclusive, DT40 TDP1 no CPT 16.4µM, IL1B secr inh -56.4
Fc1ccc(CNC(=S)Nc2cccc(C(F)(F)F)c2)cc1	HT1080NT lethal inconclusive, DT40 TDP1 CPT inconclusive, HT1080 IDH1KD tx inconclusive, DT40 TDP1 no CPT 18µM
Cc1ccc(C)c(C(=O)COC(=O)c2ccccc2N2C(=O)C3C4CCC(C4)C3C2=O)c1 (centres undefined)	DT40 TDP1 CPT 21µM, DT40 TDP1 no CPT 21µM
O=C(COC(=O)c1ccc(Br)cc1)Nc1ccccc1Br	none
CCN1C(C(=O)c2ccccc2)=C(OC(=O)COc2ccc(C)cc2)c2ccccc2S1(=O)=O	DT40 TDP1 CPT inconclusive, DT40 TDP1 no CPT 16.4µM (no result: HT1080NT lethal, HT1080 IDH1KD tx, uPA surface inh, IL1B secr inh)
